# Data taken from PMC4336329 (PLoS ONE, 2015).
# The whole screen tested about 310,000 compounds, of which about 14,000 (4.5%) showed an effect of 50% or more. The effect is printed as a negative number. The full list was thinned out, with strong results kept by preference.
# Target: human ether-à-go-go-related gene (hERG) potassium channel (human, UniProt Q12809)
# Test: primary screen, population patch clamp on CHO cells stably expressing hERG; higher = less effect of the substance
# Method: Briefly, Chinese hamster ovary (CHO) cells stably expressing the hERG channel were dislodged from tissue culture flasks and dispensed into PPC plates. […] During the recording, background leak currents were estimated by a 100 ms step to -80 mV from an initial holding potential of -70 mV and subtracted from the subsequent current measurement. The campaign was conducted in two phases using slight differences in recording protocol. In the first phase, the initial voltage pulse used a 100 ms step to -30 mV from a holding potential of -70 mV, a 2 s conditioning step to +25 mV, and a 2 s test step to -30 mV. During the second phase of the screen, the potential during the conditioning step was raised to +45 mV. In both phases of the campaign, a secondary voltage pulse was applied using the same parameters as the second phase initial pulse. The initial and secondary pulses were applied in the absence of compound, and upon application of 1 μM and 10 μM test concentrations. […]
# 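Further: peak tail current of the secondary pulse compared with the same well before compound.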
# Chain of human ether-à-go-go-related gene (hERG) potassium channel (Q12809 whole entry, looked up): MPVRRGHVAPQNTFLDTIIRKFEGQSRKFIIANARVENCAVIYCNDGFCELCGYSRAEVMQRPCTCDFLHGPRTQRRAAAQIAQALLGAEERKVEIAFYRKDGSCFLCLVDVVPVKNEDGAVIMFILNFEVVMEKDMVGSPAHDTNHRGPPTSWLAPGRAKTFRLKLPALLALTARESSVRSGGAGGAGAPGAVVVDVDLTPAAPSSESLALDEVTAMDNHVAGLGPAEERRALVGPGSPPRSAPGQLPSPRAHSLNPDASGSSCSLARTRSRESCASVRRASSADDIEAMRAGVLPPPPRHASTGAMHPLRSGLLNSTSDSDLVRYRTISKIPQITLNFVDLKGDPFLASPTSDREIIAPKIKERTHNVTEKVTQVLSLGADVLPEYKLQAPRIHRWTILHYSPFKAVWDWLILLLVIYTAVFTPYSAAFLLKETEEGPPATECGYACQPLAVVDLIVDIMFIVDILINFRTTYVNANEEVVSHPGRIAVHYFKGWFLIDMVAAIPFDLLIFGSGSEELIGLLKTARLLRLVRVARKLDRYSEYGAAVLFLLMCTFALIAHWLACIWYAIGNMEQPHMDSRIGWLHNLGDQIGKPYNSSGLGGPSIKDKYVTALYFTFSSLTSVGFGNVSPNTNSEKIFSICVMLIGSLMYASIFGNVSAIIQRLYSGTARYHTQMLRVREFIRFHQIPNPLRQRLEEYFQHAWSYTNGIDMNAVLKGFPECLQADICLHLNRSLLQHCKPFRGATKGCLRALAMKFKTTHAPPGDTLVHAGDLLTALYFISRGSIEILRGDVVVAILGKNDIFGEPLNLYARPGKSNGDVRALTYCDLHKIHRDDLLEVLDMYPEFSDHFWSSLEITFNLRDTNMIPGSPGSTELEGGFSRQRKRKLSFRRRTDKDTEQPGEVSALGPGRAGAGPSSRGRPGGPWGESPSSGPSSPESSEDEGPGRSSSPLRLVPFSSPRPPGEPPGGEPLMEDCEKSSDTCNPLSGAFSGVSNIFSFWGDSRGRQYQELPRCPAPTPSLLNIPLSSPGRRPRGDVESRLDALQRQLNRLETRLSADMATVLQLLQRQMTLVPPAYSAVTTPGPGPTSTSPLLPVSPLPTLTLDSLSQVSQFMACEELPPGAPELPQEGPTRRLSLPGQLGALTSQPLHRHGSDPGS
row,Compound,"hERG current change (%, negative = inhibition) at 10uM"
1,CCOc1ccc(N2C(=O)C3CCCN3C2=O)cc1 (centres unmarked),10.1%
2,c1ccc(CSc2nnc3ccc(-c4ccncc4)nn23)nc1,7.44%
3,O=C(c1cc(COc2c(F)cccc2F)on1)N1CCN(C2CCCCC2)C(=O)C1,-17.5%
4,O=C(CN1C2CCCC1CC(NC(=O)c1ccccc1)C2)Nc1ccccc1 (centres unmarked),-50.7%
5,CCN1CCN(c2cc(C)c3cc(NC(=O)c4ccncc4)ccc3n2)CC1,-21.4%
6,CCc1ccc(NC(=O)NCCN2CCN(c3ccc(OC)cc3)CC2)cc1,-14.1%
7,Cc1ccc(C(=O)CCC(=O)Nc2cccnc2)cc1C,12.4%
8,COc1ccc(-c2cc(C(=O)NCCCN3CCCC3=O)c3ccccc3n2)cc1OC,-64.7%
9,CCc1cc(=O)oc2cc(C)cc(OC(C)C(=O)NCCCn3ccnc3)c12 (centres unmarked),-30.9%
10,Cc1cc(=O)c2cc(Br)ccc2n1CC(=O)NCc1ccccc1,-12.8%
11,COc1ccc(-c2nc3cc(C)ccn3c2NCC2CCCO2)cc1OC.Cl (centres unmarked),-71.2%
12,O=C(CNC(=O)Cc1ccccc1)N=Nc1c(O)[nH]c2ccc(Br)cc12,24.7%
13,O=C(O)C1C2CCC(C2)C1C(=O)NCc1ccco1 (centres unmarked),-8.3%
14,Cc1ccccc1NCc1ccccc1O.Cl,-0.966%
15,CC(C)N(C1=CC(=O)OC12CCCCC2)C(C)C,-0.582%
16,COc1ccc(CNCC(O)(c2ccccc2)c2ccc(F)cc2)cc1 (centres unmarked),-73.3%
17,NC(=S)N/N=C/c1ccc(C(F)(F)F)cc1,11%
18,CCc1ccc(NC(=O)CS(=O)CC(=O)NC(C)CCc2ccco2)cc1 (centres unmarked),9.65%
19,Cc1ccc(S(=O)(=O)N2CCN(Cc3cc(=O)n4ccccc4n3)CC2)c(C)c1,-80.6%
20,Cn1c(=O)n(Cc2ccco2)c(=N)c2c3c(sc21)CCC3,-64.8%
21,Cn1cc(P(=O)(N2CCOCC2)N2CCOCC2)cc1P(=S)(N1CCOCC1)N1CCOCC1,16.6%
22,CCOC(=O)C1(CCOc2ccccc2)CCN(Cc2ccc(O)c(OC)c2)CC1,-75.4%

row,Compound,"hERG current change (%, negative = inhibition) at 10uM"
1,CC(C)NC(=O)Cn1nc(C(F)(F)F)c2c1CCC2,7.42%
2,Cc1n[nH]c(C)c1CCN.Cl,12.9%
3,COCCCNC(=O)CN(c1cc(Cl)ccc1OC)S(C)(=O)=O,17.4%
4,CSc1nnc(C(C)(C)C)c(=O)n1/N=C/c1ccc(Cl)cc1,0.0206%
5,Fc1ccc2c(c1)C(c1ccc(N3CCOCC3)cc1)=NNC(c1cccs1)=N2,-1.96%
6,O=C(CN1CCc2ccccc2C1)Nc1cc(S(=O)(=O)N2CCOCC2)ccc1N1CCCC1,0.983%
7,CC1(C)CC(=O)N(CC(=O)NC2CCCC2)c2ccccc2S1(=O)=O,11.7%
8,COc1ccc(C(=O)N2CCN(c3ccc(N4CCOCC4)nn3)CC2)cc1OC,8.55%
9,COc1cccc(/C=C/C(=O)NCCc2ccc(OC)c(OC)c2)c1,-16.3%
10,CC1CCN(Cc2ccc(NC(=O)C3CCN(c4nnc(-n5cccc5)s4)CC3)cc2)CC1,1.05%
11,COc1ccc(-c2c(C)n([O-])c(C)c(-c3ccccc3)[n+]2=O)cc1OC,7.35%
12,COc1ccc(N(C(C)=O)S(=O)(=O)c2cccs2)cc1,7.03%
13,COc1ccc(-c2cc(=O)c3cc(OC)c(OC)cc3[nH]2)cc1,-5.83%
14,CCNc1nc(NCC)nc(SCCOc2ccc(C)cc2)n1,-40.6%
15,CCCCCCCCCCCCN1[C@@H](CC(=O)OC)c2cc(F)cc(F)c2S1(=O)=O,11.1%
16,CCCNC(=O)C(Cc1cccc(C#N)c1)NC(=O)c1cccc([N+](=O)[O-])c1 (centres unmarked),-10.2%
17,CCOC(=O)c1sc2ncnc(OC)c2c1C,13.3%
18,Cc1cccc(-n2ccnc2CN2CCC(CO)(Cc3ccccc3)CC2)c1,-50.1%
19,CCCCN(CCCC)CCNC(=O)c1cn(CC)c2ccc(S(=O)(=O)N(C)C3CCCCC3)cc2c1=O,-82.5%
20,Cc1ccc(S(=O)(=O)c2cn(Cc3ccc(F)cc3)c3cc4c(cc3c2=O)OCO4)cc1,-55%
21,O=C(O)C(=O)O.O=[N+]([O-])c1ccc(S(=O)(=O)N2CCN(Cc3ccco3)CC2)cc1,15.3%
22,C=CCn1c(SCC(=O)NCC2CCCO2)nc2scc(-c3ccccc3)c2c1=O (centres unmarked),-15.1%

row,Compound,"hERG current change (%, negative = inhibition) at 10uM"
1,O=C(CCN1CCN(Cc2ccccc2)CC1)NNC(=O)Cc1ccc(Cl)c(Cl)c1,-74.7%
2,CC#CCCCC(=O)Nc1ccc(C(=O)O)cc1,1.36%
3,NC1=NC(=O)/C(=C\c2ccc(-c3ccc(Cl)cc3)o2)S1,9.15%
4,COc1ccccc1CNC(=O)CSc1nc2ccccc2c(=O)n1CCCN1CCOCC1,-56%
5,C=C(C)COc1ccc(-c2[nH]ncc2Oc2ccccc2OCC)c(O)c1,4.65%
6,COc1ccc(CN2CCNCC2)cc1.Cl,21.6%
7,COc1cc(-c2nc3cnccn3c2Nc2ccccc2)ccc1O,-0.787%
8,Cc1ccc(-n2nc3c(c2NC(=O)c2ccco2)CS(=O)(=O)C3)cc1,-25.7%
9,O=C(CN(C(=O)c1csnn1)c1cccc2c1CCCC2)NCc1ccc(F)cc1,-57.7%
10,CCOC(=O)C1=C(c2ccccc2)Nc2ncnn2C1c1ccc(OC)c(OC)c1OC (centres unmarked),-5.55%
11,O=C(NCCCN1CCOCC1)c1ccc(Br)cc1,-13.7%
12,COC(=O)C1=C(C)N(Cc2ccc(OC)c(OC)c2)C(=O)C1,10.7%
13,O=C(N/N=C/c1cccnc1)c1ccccc1OCc1ccc(Br)cc1,-52.6%
14,CCOC(=O)CON1C(=O)c2ccccc2C1=O,-5.5%
15,CCn1c(C)nc2cc(C(=O)OC)ccc21,14.3%
16,Cc1ccc(NC(=O)CNC2CCCCC2)cc1Cl,6.64%
17,C/C(Cn1nnc2ccccc21)=N/OC(=O)c1c(F)cccc1F,12.5%
18,COc1ccc(C(=O)C2CCCN(S(=O)(=O)N(C)C)C2)c(C)c1 (centres unmarked),0.683%
19,O=C(CSc1nc2ccccc2c(=O)n1CCCO)NC1CC1,-13.4%
20,C=C(C)CNc1cc(S(=O)(=O)N2CCOCC2)ccc1Oc1ccccc1,-21.3%
21,CCOC(=O)c1ccc(CNC(=O)c2cc(COc3ccccc3SC)on2)o1,1.07%
22,Cc1sc(/C=C2\C(=O)ON=C2c2ccccc2)cc1Br,14.8%

row,Compound,"hERG current change (%, negative = inhibition) at 10uM"
1,COc1ccc(C(=O)C2CCN(C(=O)c3ccc(F)cc3)CC2)cc1,-28.5%
2,COc1ccc(C(=O)Nc2ccccc2C(=O)N2CCOCC2)cc1Br,-17.3%
3,CC(=O)N1c2ccccc2CCc2ccc([N+](=O)[O-])cc21,2.5%
4,Nc1nc(SCc2ccc(Cl)cc2)ns1,-7%
5,COc1ccc(C(=O)CC(=O)C(=O)Nc2cc(OC)c(OC)c(OC)c2)cc1,8.58%
6,Cc1cc(C)n(-c2nnc(C)n2NS(C)(=O)=O)n1,14.6%
7,O=C(c1cccc([N+](=O)[O-])c1)N1CCN(Cc2ccccc2)CC1,-9.31%
8,c1ccc2nc3c(nc2c1)[nH]c1ccccc13,-15%
9,O=C(CN(Cc1ccccc1Cl)C(=O)c1csnn1)NCc1ccc(F)cc1,-50.4%
10,Cc1ccc(C)c(S(=O)(=O)N2CCCC2CNC(=O)C(=O)NCC2CCCO2)c1 (centres unmarked),-15.5%
11,COc1ccc(/C(C)=N/NC(=O)c2ccccc2OCc2ccccc2)c(OC)c1,11.2%
12,COc1ccc(CNC(=O)C(=O)N2CCC3(CC2)OCCN3S(=O)(=O)c2ccc(C)cc2)cc1,-29.9%
13,COc1cccc(/C=N/NC(=O)CNC(=O)c2ccc3c(c2)OCCO3)c1O,-0.701%
14,CC(=O)c1c(C)[nH]c(C(=O)NCCC2=CCCCC2)c1C,4.77%
15,Cc1cc(C)c(NC2=NS(=O)(=O)c3ccccc32)c(C)c1,-10.9%
16,O=C(CSc1ccc(-c2ccco2)nn1)Nc1ccccc1F,-43.4%
17,COc1ccc(S(=O)(=O)NCC(c2ccc3c(c2)OCO3)N2CCN(C)CC2)cc1OC (centres unmarked),-15.5%
18,Cn1cc(CN2CCC(CO)CC2)c(-c2ccc(Oc3ccccc3)cc2)n1,-67.5%
19,Cc1ccc(/C=C(\NC(=O)c2ccccc2)C(=O)NC2CCN(Cc3ccccc3)CC2)o1,-55.5%
20,CCOC(=O)c1c(C)n(C)c2ccc(OC(C)C(=O)OC)cc12 (centres unmarked),-10%
